The text below walks through data of PubChem BioAssay (NCI).

Among the test systems are DU-145 prostate; K-562 leukemia; MALME-3M melanoma; MDA-MB-231 breast; RXF 393 renal; SF-268 CNS; SF-295 CNS; SF-539 CNS; UACC-257 melanoma; M14 melanoma; HCT-15 colon; HT29 colon; SNB-75 CNS; SNB-19 CNS; U251 CNS; PC-3 prostate; SK-MEL-5 melanoma; UACC-62 melanoma; LOX IMVI melanoma; SK-MEL-28 melanoma.
Common to all, as to assay: NCI-60 one-dose screen, 48 h (100 = growth as untreated, 0 = no growth, -100 = all killed)
What all share (conditions): 10 µM unless noted

About 83,000 compounds went through this panel and 20% of them were active in at least one assay; those are over-represented in the sample as a whole.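 The test compound was applied at a single concentration to cells in 96-well plates for 48 hours, and percent growth was recorded.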 Values without a mark were called inactive. The source made the active and inactive calls. How the source made its calls: active means growth percent below 10; inactive means the rest.

For the compound `O=C1c2ccccc2C23C(=C(c4cncnc4)c4ccccc42)CCCN13` (stereo not given), the growth in the assay with DU-145 prostate is 101%; in the assay with K-562 leukemia it was 102%; with MALME-3M melanoma, 94.7%; in the assay on MDA-MB-231 breast it was 101%; in the assay with RXF 393 renal, 104%; in the assay on SF-268 CNS it was 91.6%. Further, the growth was 95.9% in the assay with SF-295 CNS; 102% in the assay on SF-539 CNS; 108% in the assay on UACC-257 melanoma; 98.6% with M14 melanoma; 104% with HCT-15 colon; 101% with HT29 colon. Also, the growth in the assay with SNB-75 CNS was 85.3%; with SNB-19 CNS, 93.4%; with U251 CNS it was 102%; in the assay with PC-3 prostate it was 88.8%; in the assay on SK-MEL-5 melanoma it was 98.7%; in the assay on UACC-62 melanoma, 88.2%. Further, the growth is 76.1% in the assay on LOX IMVI melanoma and 101% in the assay on SK-MEL-28 melanoma.
As to `Cc1ccc(S(=O)(=O)NCCCNc2nc(Nc3ccc(N4CCN(C)CC4)cc3)nc3ccsc23)cc1`, the growth with DU-145 prostate was 42.7%; with K-562 leukemia it was 13.3%; in the assay on MALME-3M melanoma, -87.9% (active); with MDA-MB-231 breast, 23%; with RXF 393 renal, -59.3% (active); in the assay with SF-268 CNS, 42%. The growth with SF-295 CNS was -41.6% (active); with SF-539 CNS, -80.8% (active); in the assay with UACC-257 melanoma, -73.2% (active); in the assay with M14 melanoma, -69.6% (active); in the assay with HCT-15 colon it was 3% (active); in the assay with HT29 colon it was -61.8% (active). The growth with SNB-75 CNS was 88.5%; in the assay on SNB-19 CNS, 58.7%; in the assay with U251 CNS, 6.58% (active); in the assay on PC-3 prostate, 63.5%; in the assay on SK-MEL-5 melanoma, -84.1% (active); with UACC-62 melanoma, -48.3% (active). The figures for the growth with LOX IMVI melanoma and with SK-MEL-28 melanoma were -77.6% (active) and -84.5% (active), respectively.
As to `Cc1ccc(-c2csc(N/N=C/c3cccs3)n2)cc1`, the growth is 100% with DU-145 prostate; 74.4% in the assay on K-562 leukemia; 88.8% in the assay with MALME-3M melanoma; 92.5% with MDA-MB-231 breast; 115% with RXF 393 renal; 106% in the assay with SF-268 CNS. In addition, the growth with SF-295 CNS was 92.8%; in the assay on SF-539 CNS it was 104%; in the assay on UACC-257 melanoma it was 97.1%; in the assay with M14 melanoma, 90.4%; in the assay on HCT-15 colon, 59.1%; in the assay with HT29 colon it was 99.4%. In addition, the growth is 81.9% in the assay on SNB-75 CNS; 101% in the assay on SNB-19 CNS; 85.8% with U251 CNS; 68.2% in the assay on PC-3 prostate; 72.8% with SK-MEL-5 melanoma; 88.9% with UACC-62 melanoma. In addition, the growth in the assay on LOX IMVI melanoma was 94.5%; with SK-MEL-28 melanoma it was 102%.
In the case of `Nc1ncc(-c2ccc3ncnc(NCc4ccccc4)c3c2)cn1`, the growth is 23.7% in the assay with DU-145 prostate; 67.6% in the assay with K-562 leukemia; 38% in the assay on MALME-3M melanoma; 39.8% with MDA-MB-231 breast; 8.82% (active) with RXF 393 renal; 44.8% in the assay on SF-268 CNS. The growth with SF-295 CNS is 47.4%; in the assay on SF-539 CNS it was 44.3%; in the assay with UACC-257 melanoma it was 85.1%; in the assay on M14 melanoma, 65.6%; with HCT-15 colon, 42.8%; in the assay on HT29 colon it was 55.3%. Further, the growth is 41.2% in the assay with SNB-75 CNS; 52% in the assay on SNB-19 CNS; 64.1% in the assay with U251 CNS; 34.7% in the assay with PC-3 prostate; 48.6% in the assay on SK-MEL-5 melanoma; 44.8% in the assay with UACC-62 melanoma. The growth was 38.6% in the assay with LOX IMVI melanoma and 57.6% with SK-MEL-28 melanoma.
Turning to `COc1ccccc1/C=C/C(=O)c1nnn(-c2ccc(F)cc2)c1C`, the growth is 3.67% (active) in the assay with DU-145 prostate; 8.81% (active) with K-562 leukemia; 70.6% with MALME-3M melanoma; 65.6% in the assay on MDA-MB-231 breast; 40.7% in the assay on RXF 393 renal; 66.2% with SF-268 CNS. Moreover, the growth was 64.3% in the assay on SF-295 CNS; 20.7% in the assay with SF-539 CNS; 71.3% with UACC-257 melanoma; 62.3% in the assay with M14 melanoma; 22.9% in the assay with HCT-15 colon; 4.8% (active) with HT29 colon. The growth in the assay on SNB-75 CNS is 40.6%; in the assay on SNB-19 CNS, 63.2%; with U251 CNS, 36.3%; in the assay on PC-3 prostate, 68.9%; with SK-MEL-5 melanoma, 79.3%; with UACC-62 melanoma, 59.4%. Moreover, the growth in the assay with LOX IMVI melanoma is 2.13% (active); in the assay on SK-MEL-28 melanoma, 75.2%.
In the case of `Cn1cc(-c2nnc(N)nc2-c2c[nH]c3ccc(Br)cc23)c2cc(Br)ccc21`, the growth with DU-145 prostate was 109%; in the assay with K-562 leukemia it was 105%; in the assay on MALME-3M melanoma, 108%; in the assay with MDA-MB-231 breast it was 98.7%; with RXF 393 renal, 93.1%; with SF-268 CNS, 106%. Further, the growth in the assay with SF-295 CNS is 100%; in the assay with SF-539 CNS, 102%; in the assay on UACC-257 melanoma, 108%; with M14 melanoma, 102%; in the assay with HCT-15 colon, 91.3%; in the assay with HT29 colon, 97.1%. Moreover, the growth in the assay with SNB-75 CNS is 82.3%; in the assay on SNB-19 CNS, 98.7%; in the assay with U251 CNS, 99.7%; in the assay with PC-3 prostate, 102%; in the assay with SK-MEL-5 melanoma, 101%; with UACC-62 melanoma, 97.7%. In addition, the growth in the assay on LOX IMVI melanoma and with SK-MEL-28 melanoma was 101% each time.
For `CC1(C)CC[C@]2(C(=O)O)CC[C@]3(C)C(=CC[C@@H]4[C@@]5(C)CC[C@H](NOCCCN)C(C)(C)[C@@H]5CC[C@]43C)[C@@H]2C1`, the growth with DU-145 prostate is 94.7%; in the assay with K-562 leukemia it was 46.4%; in the assay on MALME-3M melanoma it was 91.6%; in the assay with MDA-MB-231 breast, 92.4%; with RXF 393 renal, 68.8%; with SF-268 CNS, 100%. Also, the growth in the assay on SF-295 CNS is 101%; in the assay with SF-539 CNS it was 86.4%; in the assay on UACC-257 melanoma, 89.2%; with M14 melanoma, 94.7%; in the assay with HCT-15 colon, 64.8%; in the assay on HT29 colon it was 74%. The growth with SNB-75 CNS was 97%; in the assay on SNB-19 CNS, 93.2%; with U251 CNS, 69%; in the assay on PC-3 prostate it was 65.3%; in the assay with SK-MEL-5 melanoma, 61.2%; with UACC-62 melanoma it was 71.4%. In addition, the results for the growth in the assay on LOX IMVI melanoma and in the assay on SK-MEL-28 melanoma were 32.4% and 87.4%, respectively.
